PINK1 expr mod = A Quantitative High throughput Screen to Identify Chemical Modulators of PINK1 Expression. PINK1 immunofluorescence, high-content cytometry, 24 h. Potency, µM (series often up to 76.6 µM), for the others: top-dose activation (PINK1 increase), most hits filed as activators. actives 0.2% (n = 410,000). AID 624263, 2012; active means well fitted activation curve with a large enough effect; inconclusive means small, poorly fitted or top-dose-only effect; cell line not stated here; further: % of control where 0% means no effect; nearly all actives have a fitted effect of over 65% in size
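Cells are seeded, rested 12 hours, then given compound at five concentrations or DMSO for 24 hours. After fixation, blocking and antibody staining, PINK1 amount and mitochondrial localization are scored; CCCP serves as control.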
SW480 rereplic = A quantitative high throughput screen for small molecules that induce DNA re-replication in SW480 colon adenocarcinoma cells; SW480 DNA re-replication, Hoechst DNA content imaging, 48 h; Potency, µM (titrated, usually from 46.1 µM), for inactives: at the top dose re-replication activation, usual class: activators; actives 1.8% (n = 340,000); further: % of control where 0% means no effect; nearly all actives have a fitted effect of over 55% in size
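DNA re-replication was detected as more nuclei of elevated Hoechst intensity after 48 hr exposure to compound (23 nL pinned per well of 250 cells).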
KB-3-1 cytotox = qHTS assay for MDR1-selective chemotherapeutics: Primary screen using the parental adenocarcinoma cell KB-3-1; KB-3-1 viability, CellTiter-Glo ATP luminescence, 72 h; Potency, µM (top dose mostly 46.1 µM), actives largely listed as cytotoxic; actives 1.4% (n = 400,000); AID 1347075, 2019; further: on the % scale 0 is the no-effect control and ±100 the full control effect; nearly all actives have a fitted effect of over 60% in size
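Multi-concentration cytotoxicity screen in KB-3-1 cells grown in DMEM lacking phenol red with 10% FBS. After 72 h at 37 °C with compound, ATP-dependent luminescence was recorded.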
MCF10A rerep = A quantitative high throughput screen for small molecules that induce DNA re-replication in MCF 10a normal breast cells; MCF 10A DNA re-replication, Hoechst nuclear intensity, 48 h; Potency, µM (series often up to 46.1 µM), inactives show top-dose activity, positive = re-replication, actives largely listed as activators; actives 2.9% (n = 350,000); AID 624296, 2012; further: % of control where 0% means no effect; nearly all actives have a fitted effect of over 50% in size
KB-V1 cytotox = qHTS assay for MDR1-selective chemotherapeutics: Primary screen using the drug-selected MDR subline cells KB-V1. KB-V1 MDR cells viability, CellTiter-Glo, 72 h. Potency, µM (top dose mostly 46.1 µM), most hits filed as cytotoxic. actives 3.4% (n = 400,000). AID 1347076, 2019; further: on the % scale 0 is the no-effect control and ±100 the full control effect; nearly all actives have a fitted effect of over 60% in size
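Cytotoxicity via CellTiter-Glo luminescence after 72 h compound exposure at 37 degrees C. Cells: drug-selected KB-V1 line, DMEM phenol-red free plus 10% FBS. Compounds tested at multiple concentrations; normalized data fitted to concentration-effect curves.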
The depositor's hits bear a star; i = inactive; ? = inconclusive; . = no result given; ! = repeats disagree; [ ] = remark or other dose. Hits are enriched below; roughly 6.7% of the tested compounds scored in any of these assays. Unless noted, the call rests on the fitted dose curve; in most records, active means well fitted curve in the direction sought with a large enough effect; inconclusive means small, poorly fitted or top-dose-only effect, or another doubt; inactive means no such curve, though single readings can be large; an effect the other way counts as inactive or inconclusive. Potency means the concentration at half of the fitted maximal effect.

SMILES | PINK1 expr mod | SW480 rereplic | KB-3-1 cytotox | MCF10A rerep | KB-V1 cytotox
Cc1ccc(S(=O)(=O)c2nc(-c3ccc(F)cc3)oc2SCC(=O)NCC2CCCO2)cc1 (centres undefined) | 9% | 0% | i | ? | 1.8µM*
CCC1(C)CC(CCNS(=O)(=O)c2ccc(C)cc2)(c2ccc(C)cc2)CCO1 (centres undefined) | 2% | 4% | ? | ? | ?
Fc1ccc(C2CC(c3cccs3)=NN2c2ccccc2)cc1 (centres undefined) | 7% | ? | i | 3.5µM* | i
Cc1ccc(CC2(OCCN(C)C)CCC(C(C)(C)C)CC2)cc1 (centres undefined) | -7% | 24% | ? | ? | 18µM*
O=C(NCCc1ccc(Cl)cc1)C1CCC(=O)N1C1CCCC1 (centres undefined) | . | -11% | i | -4% | i
CC1CCCC(C)N1C(=O)CSc1nnc(COc2cccc3cccnc23)o1 (centres undefined) | 1% | 4.1µM* | i | ? | ?
C(C#CCCCCCCCCC[n+]1ccccc1)#CCCCCCCCCC[n+]1ccccc1 | ? | ? | 3.7µM*! | ? | i
CCCCn1c(=O)c2c(O)cc(=O)oc2c2ccccc21 | -1% | -10% | i | -5% | 4.6µM*
CN(C)/C=C/C(=O)c1cccc(Cl)c1 | -2% | 0% | i | 5.8µM* | i
COc1ccc(NC(=O)N(C)C[C@H]2Oc3c(NS(=O)(=O)c4cccs4)cccc3C(=O)N([C@@H](C)CO)C[C@@H]2C)cc1 | 0% | ? | i | -6% | i
N#Cc1nc(Cc2ccccc2)oc1NCCCn1ccnc1 | . | 16µM* | i | ? | i
COc1ccc2nc(NC(=O)c3cc(C)oc3C)sc2c1 | 5% | -4% | ? | 9% | ?
COc1ccc([C@@H]2[C@@H]3C(=O)N(C(C)(C)C)C(=O)[C@@H]3[C@]3(Cc4ccc(Cl)cc4)C(=O)N(c4ccc(C)cc4)C(=O)N23)cc1 | -1% | -66% | i | -2% | i
CC(C)c1ccc(CNc2nc(-c3ccco3)nn2C(=O)c2ccc([N+](=O)[O-])cc2)cc1 | 7% | . | i | . | i
CS(=O)(=O)n1c2ccccc2c(=O)n1-c1ccccc1CCl | 5% | . | i | . | i
COc1ccc(C(C(=O)Nc2ccc(F)cc2)N2CCN(CC(=O)N3CCCC3)CC2)cc1 (centres undefined) | . | . | i | . | i
CC(C)(C)c1ccc(C(=O)N2CCC2(C)C(=O)Nc2ccc3[nH]ncc3c2)cc1 (centres undefined) | 2% | . | i | . | i
CCOc1cccc(-c2nnc3sc(C4CCCCC4)nn23)c1 | -3% | 8% | i | 5% | ?
CCc1cc(SC#N)cc(CC)c1NC(=O)CCl | -3% | 23µM* | 21µM* | 16µM* | ?
CCN(CC)C(=O)Cn1cc(S(=O)(=O)CC(=O)Nc2ccccc2C)c2ccccc21 | 1% | 0% | i | -1% | i
Cc1cc(C)nc(NC(N)=NC(C)c2ccccc2)n1 (centres undefined) | 1% | -17% | ? | -5%[9.22 µM] | i
O=C(NCCc1ccc(Cl)cc1)c1nc(-c2cccc(F)c2)n2c1CCCCC2 | 0% | . | i | . | i
CCC(C)[C@H](NC(=O)Nc1ccc2c(c1)OCCO2)C(=O)OC (some centres undefined) | 0% | -5% | i | 1% | i
COc1ccc(CCNC(=O)C2CCN(Cc3nc(-c4ccccc4C)oc3C)CC2)cc1OC | -2%[38.3 µM] | 2% | ? | 22% | 7.3µM*
CCOc1ncccc1C(=O)NCc1ccc(C)cc1 | 2% | -82% | i | ? | 18µM*
SMILES | PINK1 expr mod | SW480 rereplic | KB-3-1 cytotox | MCF10A rerep | KB-V1 cytotox
CC(=O)c1c(C)oc2ccc(NS(=O)(=O)c3ccc(C(C)C)cc3)cc12 | 5% | . | 21µM* | . | ?
O=C(NCc1ccco1)c1cc2ccc(O)cc2oc1=O | 0% | ? | ? | 5.8µM* | i
Cc1cc(C)c(S(=O)(=O)ON2C(=O)c3ccccc3C2=O)cc1C | 0% | ? | i | 7.3µM* | i
O=C1C(Cl)=C(Nc2ccc3cn[nH]c3c2)C(=O)c2ccccc21 | -4% | 2.3µM* | ? | 0.58µM* | ?
COc1cccc(-c2cn3c(n2)sc2cc(C(=O)NCCCc4ccccc4)ccc23)c1 | 0% | . | . | . | .
CC(C)C1C(C#N)=C(N)Oc2n[nH]c(-c3ccc4ccccc4c3)c21 (centres undefined) | . | ? | ? | -3% | 8.2µM*
Cc1ccc(S(=O)(=O)N2CCN(C(=O)C(O)c3ccccc3)CC2)cc1 (centres undefined) | . | . | i | . | ?
O=C(Nc1ccccc1Br)C(Cc1ccccc1)NS(=O)(=O)c1cccc2nsnc12 (centres undefined) | 1% | . | i | . | i
O=C(/C=C/c1ccccc1Cl)c1ccc(O)cc1 | -2% | ? | i | ? | ?
COc1ccc2nc(SCC(=O)N(C)C3CCCCC3)[nH]c2c1 | 0% | 2% | i | 0% | 21µM*
Cc1cc(/C=C(\C#N)C(=O)NCC2CCCO2)c(C)n1-c1ccc(Cl)cc1 (centres undefined) | -6%[38.3 µM] | -13% | i | 3% | 4.1µM*
CCN(CC)S(=O)(=O)c1ccc(C(=O)NCCc2cc3c(OC)ccc(OC)c3[nH]c2=O)cc1 | 2% | 0% | i | ? | 7.3µM*
N#Cc1ccccc1-c1ccc2ncnc(NCc3ccccc3)c2c1 | 3% | . | . | . | .
O=C(/C=C/c1ccccc1)c1ccc(NC2=NCCCS2)cc1 | -1% | ? | ? | 18µM* | 21µM*
Nc1ccc(-c2nc3ccccc3[nH]2)cc1 | 3% | -10% | i | ? | i
Cc1cc2nn(-c3ccc(F)cc3)nc2cc1N | 0% | 21µM* | i | 21µM* | i
O=C(/C=C/c1ccc(S(=O)(=O)N2CCOCC2)cc1)Nc1cc(F)ccc1F | 1% | -9% | i | ? | i
CCc1ccc(CN(Cc2ccco2)C(=O)COc2ccccc2Cl)cc1 | 0% | . | . | . | .
Cc1ccc(C)c2c1cc(C)c1nnc(SCC(=O)N3CCCc4ccccc43)n12 | 1% | -141% | ? | 4% | 9.2µM*
CCCCC1(Cc2ccc([N+](=O)[O-])cc2)C(=O)N(c2ccccc2)N(c2ccccc2)C1=O | 1% | 14% | ? | ? | 16µM*
Cc1ccc(S(=O)(=O)Nc2ccc(O)c(Sc3ncn[nH]3)c2)cc1 | -3% | -19% | i | -36% | i
O=C(CN1CCN(S(=O)(=O)c2ccccc2)CC1)N1CCCCC1 | 0% | -4% | i | 5% | ?

From PubChem
